Calls of active or inactive are those of the source. The calls were made as follows: active = hit-call score of the fitted dose curve at least 0.9, where 1 is the maximum; inactive = score below 0.9.
biological target: Heat shock factor protein 1 (Homo sapiens) (UniProt Q00613); experiment: ATG_HSE_CIS: Attagene CIS-FACTORIAL HepG2 Assay for human Heat Shock Transcription Factor 1 (HSE) (AID 2282953); conditions: HepG2 HSE cis-reporter, Attagene RNA transcription; actives raise or lower the signal
Sequence (Q00613 whole entry, looked up): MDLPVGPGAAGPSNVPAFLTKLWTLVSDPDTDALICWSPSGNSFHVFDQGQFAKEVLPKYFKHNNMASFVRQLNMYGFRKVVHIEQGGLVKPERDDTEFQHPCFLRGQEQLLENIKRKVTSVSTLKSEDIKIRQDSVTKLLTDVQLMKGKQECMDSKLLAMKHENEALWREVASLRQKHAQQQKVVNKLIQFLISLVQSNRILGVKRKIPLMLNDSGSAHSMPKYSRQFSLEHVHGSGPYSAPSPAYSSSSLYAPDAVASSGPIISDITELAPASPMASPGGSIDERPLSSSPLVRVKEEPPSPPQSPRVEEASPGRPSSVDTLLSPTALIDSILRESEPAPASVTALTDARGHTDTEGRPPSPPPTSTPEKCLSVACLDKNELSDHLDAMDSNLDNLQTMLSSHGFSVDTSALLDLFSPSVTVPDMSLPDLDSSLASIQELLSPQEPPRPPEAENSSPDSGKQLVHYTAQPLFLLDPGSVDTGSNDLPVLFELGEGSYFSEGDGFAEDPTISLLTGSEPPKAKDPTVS
Method: ATG_CIS is a cell-based, multiplexed-readout assay that uses HepG2, a human liver cell line, with measurements taken at 24 hours after chemical dosing in a 24-well plate.ATG_HSE_CIS is one of 52 assay component(s) measured or calculated from the ATG_CIS assay. It is designed to make measurements of mRNA induction, a form of inducible reporter, as detected with fluorescence intensity signals by Reverse transcription polymerase chain reaction (RT-PCR) and Capillary electrophoresis technology.Data from the assay component ATG_HSE_CIS was analyzed into 1 assay endpoint. This assay endpoint, ATG_HSE_CIS, was analyzed with bidirectional fitting relative to DMSO as the negative control and baseline of activity. Using a type of inducible reporter, measures of mRNA for gain or loss-of-signal activity can be used to understand the reporter gene at the transcription factor-level as they relate to the gene HSF1. Furthermore, this assay endpoint can be referred to as a primary readout, because this assay has produced multiple assay endpoints where this one serves a reporter gene function. To generalize the intended target to other relatable targets, this assay endpoint is annotated to the dna binding intended target family, where the subfamily is heat shock protein.
Human liver HepG2 cells are transiently transfected with multiple reporter transcription units (MRTUs) in 6-well plates using FuGene 6 reagent (Roche; 3 ml FuGene/1 mg DNA). The MRTU constructs are regulated by a cis-regulating element (promoter). […] A major difference between the CIS and TRANS system is that in CIS activities of endogenous TFs are measured, whereas the TRANS assay evaluates changes in activities of exogenous, chimeric NR-Gal4 proteins. […] At the end of 24 hour incubation, total RNA was isolated using TriZol reagent (Invitrogen). The isolated RNA is then reverse-transcribed using oligo(dT) primer and Mo-MLV reverse transcriptase (Invitrogen) with DNAse I (Ambion) treatment for 30 min. The one-tenth of the produced cDNA was amplified by PCR using Taq DNA polymerase (Invitrogen) and two reporter sequence-specific primers. The PCR products were fluorescently labeled by primer extension with 6-arboxyfluorescein (6-FAM) 5'-labeled reporter sequence-specific primer (2 min at 95 C, 20 s at 68 C and 10 min at 72 C) and these products were digested with 5U of HpaI (New England Biolabs) for 2h at 37 C. The fragments were purified using Qiaquick PCR columns (Qiagen), analyzed on an ABI 3130xL genetic analyzer (Applied Biosystems) with peak positions identified by using a set of X-rhodamine (ROX)-labeled MapMarker1000 molecular weight standards (BioVentures). The raw capillary electrophoresis data was processed using Attagraph software (Attagene).

SMILES | outcome | AC50
C=CC(=O)OC | inactive | –
S=c1[nH]c2ccccc2[nH]1 | inactive | –
COc1ncc(F)c2nc(S(=O)(=O)Nc3c(F)cccc3F)nn12 | inactive | –
CC(=O)/C=C/c1ccccc1 | – | 156 µM (active)
Nc1ccccc1C(=O)OCCc1ccccc1 | inactive | –
CC(C)(C)C(O)C(Oc1ccc(-c2ccccc2)cc1)n1cncn1 (stereo not given) | – | 59.6 µM (active)
Nc1ccccc1C(=O)Oc1ccc2ccccc2c1 | – | 27.7 µM (active)
C=Cc1cccc(CCl)c1 | inactive | –
CCOP(=O)(OCC)OCC | inactive | –
O=[N+]([O-])c1ccc(Cl)cc1 | inactive | –
C[C@]12CC[C@H]3[C@@H](CC[C@@]45O[C@@H]4C(O)=C(C#N)C[C@]35C)[C@@H]1CC[C@@H]2O | inactive | –
Oc1ccc(C2(c3ccc(O)cc3)c3ccccc3-c3ccccc32)cc1 | – | 17.5 µM (active)
COc1cc(OC)nc(Oc2cccc(Oc3nc(OC)cc(OC)n3)c2C(=O)O)n1 | inactive | –
CC1(C)CC(=O)CC(C)(C)N1[O] | inactive | –
CCOP(O)OCC | inactive | –
CC(C)C(=O)Cl | inactive | –
C=CC(=O)OCCCCOC(=O)C=C | inactive | –
c1ccc(Nc2ccc3ccccc3c2)cc1 | inactive | –
CCCCCCC1CCOC1=O (stereo not given) | inactive | –
CC[N+](=O)[O-] | inactive | –

SMILES | outcome | AC50
N#CCCCl | inactive | –
COc1cc(OC)c(OC)cc1C=O | inactive | –
C=C(Cl)Cl | inactive | –
COc1ccc(CO)cc1 | inactive | –
CCCC=NO | inactive | –
CC(C)(c1cc(Cl)c(O)c(Cl)c1)c1cc(Cl)c(O)c(Cl)c1 | – | 56.5 µM (active)
C#CC1(O)CCCCC1 | inactive | –
CC(C)(O)C#N | inactive | –
CC=Cc1ccc2c(c1)OCO2 | inactive | –
CCCCCCCCCCCCCCCC[N+](C)(C)C | inactive | –
COC(=O)COc1ccc(Cl)cc1Cl | inactive | –
CCOC(=O)N(C)N=O | inactive | –
ClCCCCCCCl | inactive | –
O=C(O)COc1ccccc1 | inactive | –
C[N+](=O)[O-] | inactive | –
CC(C)CCCCCCCOC(=O)c1ccccc1C(=O)OCCCCCCCC(C)C | inactive | –
CC(=O)C=Cc1ccccc1 | – | 152 µM (active)
CNC(=N[N+](=O)[O-])NCC1CCOC1 (stereo not given) | inactive | –
CCCCNP(N)(N)=S | inactive | –
N#Cc1cc(I)c(O)c(I)c1 | inactive | –

Reference: PubChem BioAssay (EPA / NIEHS)
